Screening results deposited in PubChem by several laboratories.
Rows were chosen to be rich in hits. Some 4.7% of all compounds tested hit in one or more screens of this group.
ADAM10 inh: ADAM10 inhibition, QFRET primary screen | O14672 | recombinant ADAM10, EDANS/DABCYL FRET peptide cleavage, 3 h | inhibition, % at 7 µM | hit rate 0.62% among 370,000;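 active = inhibition above a per-campaign cutoff equal to the mean of compounds falling between control-based bounds plus 3 SD, cut at about 20% in these data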;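 note: 0% = DMSO wells while the 100% control is not disclosed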
KLK7 zymogen act: proKLK7 (human) activation, primary screen; purified proKLK7, EDANS-DABCYL substrate fluorescence; 100% is mature enzyme control, 0% vehicle; hit rate 0.9% among 370,000; activation, % at 7 µM; P49862;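 active = activation above the mean of all tested compounds plus 3 SD, computed per campaign excluding outliers beyond control limits, cut at about 13% in these data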
MPTP inh: permeability transition pore inhibition. inhibition, % at 10 µM. hit rate 1.4% among 360,000. isolated mouse mitochondria, Ca2+ swelling absorbance, 30 min;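 active = inhibition of 50% or more, scaled per plate between neutral and stimulator controls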;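 note: 0% = DMSO wells given calcium and 100% = 1 mM EGTA wells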
ADAM17 inh: ADAM17 inhibition, QFRET primary screen. inhibition, % at 6.95 µM. hit rate 0.83% among 370,000. P78536. recombinant ADAM17, EDANS/DABCYL FRET peptide cleavage. AID 720648;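 active = inhibition above the mean of compounds lying between control limits plus 3 SD, set per campaign, cut at about 8.5% in these data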;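 note: 0% = DMSO-only wells as the low control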
rCAG binder: binds r(CAG) RNA repeats; r(CAG) RNA repeat, TO-PRO-1 dye displacement fluorescence; inhibition, % at 3 µM; hit rate 1.3% among 370,000; AID 651821;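 active = inhibition above the plate cutoff, the mean of all test compounds on that plate plus 3 SD, cut at about 35% in these data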;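 note: 0% = DMSO alone and 100% = 100 µM mitoxantrone as full dye displacement; higher means more dye released from RNA so lower well fluorescence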
Pemphigus Ab inh: human desmoglein-3 autoantibody binding inhibition; hit rate 0.48% among 310,000; P32926; binding (percent of control), % at 10 µM; DSG3-coupled beads, scFv-anti-DSG3-GFP binding, flow cytometry; active compounds read low;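 active = binding more than 3 SD below its plate's average and above zero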;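 note: hits lower antibody fragment binding to DSG3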
ADAM10 counter: inhibits human ADAM10 in ADAM17 exosite counter-screen. shares compounds with ADAM17 inh. hit rate 47% among 2,900. AID 743256. inhibition, % at 6.95 µM. recombinant ADAM10, EDANS/DABCYL FRET peptide cleavage, 3 h;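 active = mean inhibition over the triplicate runs exceeds the activity threshold set in the earlier primary screen, cut at about 20% in these data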;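 note: 0% = DMSO wells and 100% = marimastat wells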
ADAM17 confirm: human ADAM17 inhibition, confirmation | shares compounds with ADAM17 inh | inhibition, % at 6.95 µM | hit rate 65% among 2,900 | recombinant ADAM17, EDANS/DABCYL QFRET peptide cleavage | AID 743257;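 active = mean inhibition across replicates above the hit cutoff set in the primary screen, cut at about 8.5% in these data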;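 note: 0% = DMSO wells and 100% = marimastat wells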
* hit, by the source's call; . = no result given.

SMILES	ADAM10 inh	KLK7 zymogen act	MPTP inh	ADAM17 inh	rCAG binder	Pemphigus Ab inh	ADAM10 counter	ADAM17 confirm
Cn1c(=O)c2c(ncn2CC(=O)Nc2nc(-c3ccc(F)c(F)c3)cs2)n(C)c1=O	2	0	3	8.8*	7	97	-6	0
Cn1nc(C(F)(F)F)c(C(=O)Nc2ccc(F)cc2F)c1Sc1cccc(C(F)(F)F)c1	15	-1	22	9.8*	-5	.	10	8
Cc1ccc(C)c(N(CC(=O)Nc2ccccc2C(=O)NCc2ccco2)S(=O)(=O)c2ccccc2)c1	12	-1	1	9.6*	6	100	23*	16*
C[C@@H]1CC=C[C@@H]2[C@H]1C(=O)N(Cc1ccccc1)[C@H]2c1cccc(Br)c1	2	0	-1	8.6*	3	102	16	10*
COc1ccc(NC(=O)C(c2ccc(OC)cc2)N(C)C(=O)Cc2cccs2)cc1 (stereo not given)	1	0	-2	-2	9	105	.	.
COC(=O)C1=C(C)N(Cc2cccc(C(F)(F)F)c2)C(=NCc2ccc3c(c2)OCO3)NC1c1cccc(C(F)(F)F)c1 (stereo not given)	0	0	.	-2	3	.	.	.
O=C(CSC1CC(=O)N(CCc2ccccc2)C1=O)Nc1ccc(Br)cc1 (stereo not given)	12	-1	-2	9.3*	7	97	10	8
COc1ccccc1NC(=O)Nc1nc(CC(=O)N2CCN(c3ccc(F)cc3)CC2)cs1	5	0	1	9.8*	9	105	24*	16*
C=CCOc1ccc2c3c(c(=O)oc2c1)CCCC3	-149	-2	0	-51	-2	111	.	.
COC(=O)[C@]12C[C@H](CC(=O)NCC3CCCCC3)C(=O)N(Cc3ccccc3)C1=C[C@H](C1CCCC1)O[C@@H]2C	7	0	.	4	1	.	.	.
O=C1NC(Cc2cnc[nH]2)C(=O)N2CCCC12 (stereo not given)	-15	0	.	-4	0	.	.	.
Cc1ccc(-c2cc(C(=O)NN=Cc3cccc(OCc4ccccc4)c3)[nH]n2)cc1C	7	3	.	11*	15	.	15	12*
Cc1ccccc1OCc1nc(-c2ccc(NC(=O)c3cccs3)cc2)no1	5	0	8	12*	7	99	-63	-12
COc1ccc(NC(=O)c2cccc(OC(F)F)c2)cc1Cl	5	0	5	1	0	98	.	.
CCN(c1cccc(C)c1)S(=O)(=O)c1cc2c3c(c1)CCN3C(=O)CC2	-8	0	0	3	1	109	.	.
C=CC[C@H]1c2ccccc2[C@H]2N3N=Cc4ccccc4[C@H]3[C@H](CCc3ccccc3)C(=O)N2N1C(=O)c1ccccc1	15	-2	.	11*	11	.	5	8
COc1ccc2c(c1)OC(O)(C(F)F)CC2=O (stereo not given)	3	0	-1	3	1	120	.	.
Cc1ccc2nc(SCC(=O)Nc3cccc(S(=O)(=O)N(C)C)c3)[nH]c2c1	19	0	19	12*	4	121	12	11*
COc1ccc(-c2c(-c3ccc(OCC(=O)NN)cc3O)n[nH]c2C(F)(F)F)cc1	19	0	0	12*	11	99	10	8
Cc1ccccc1NC(=O)OCCCN1C(=O)CCC12CCC(C)CC2 (stereo not given)	-3	0	.	-2	0	.	.	.
CCC(=O)N(c1ccccc1)C1CCN(C(=O)C(Cc2ccccc2)NC(C)=O)CC1 (stereo not given)	-9	0	.	-7	-1	.	.	.
